# Measurements published in PubChem BioAssay AID651812 (National Center for Advancing Translational Sciences (NCATS), 2012).
# Out of some 2,100 compounds screened, about 650 (31%) were called active. Not shown: some 16% with an inconclusive outcome. Calls come from the whole dose curve; as a rule, active = well fitted inhibition curve with a large enough effect; inconclusive = small, poorly fitted or top-dose-only effect; inactive = flat fitted curve, though single readings scatter. The list shows a part of the results.
# Experiment: qHTS for inhibitors of Vif-A3G interactions: Cherry picks; note: nearly all actives have a fitted effect of over 80% in size; for activity, negative = fluorescence increase: % of control where 0% means no effect
# Conditions: HeLa A3G-eYFP + Vif (tagged APOBEC3G with the HIV-1 protein that degrades it), 24 h; Potency: eYFP fluorescence increase; series mostly up to 36.9 µM; activity, negative = fluorescence increase: at the top concentration
# Outline: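 Cherry-picked compounds tested at several concentrations on A3G-eYFP/Vif HeLa cells for 24 hours; loss of Vif-driven degradation read as eYFP fluorescence by cytometric plate imaging, 488 nm excitation, 500-530 nm emission.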
# Potency is the fitted concentration of half-maximal effect.
Compound,"activity, negative = fluorescence increase",Potency
Cc1ccc(S(=O)c2ccc([N+](=O)[O-])c3nonc23)cc1 (configuration not stated),,20.6 µM (active)
CCCNc1c(F)c(F)c2c(C)c3ccccc3nc2c1F,,17.7 µM (active)
CC1CC(=O)C2=C(C1)OC(N)=C(C#N)C2c1coc2ccccc2c1=O (configuration not stated),,23.1 µM (active)
CC(C)CN(CC(C)C)S(=O)(=O)c1ccc(C(=O)Nc2sc3c(c2C(N)=O)CCN(C(C)C)C3)cc1,,18.4 µM (active)
Cc1ccccc1OCCc1c(C)[nH]c(=S)[nH]c1=O,-13.9% (inactive),
Cc1ccc(NC2=C(Cl)C(=O)N(C3CCCCC3)C2=O)cc1,-1.75% [at 46.1 µM] (inactive),
COc1cc2c(cc1OC)CN(C(=O)/C=C/c1cccs1)CC2,-5.73% (inactive),
CCC(=O)NC(=S)Nc1cccc(Cl)c1N1CCCC1,-1.38% [at 46.1 µM] (inactive),
COc1cc(C(=O)N/N=C(\C)c2ccccn2)cc(OC)c1OC,-24% (inactive),
O=C1/C(=C/c2ccc([N+](=O)[O-])cc2)Oc2cc(O)ccc21,-11.4% [at 46.1 µM] (inactive),
CCOC(=O)C1=C(C)N=c2sc(=Cc3cc(Cl)c(OCC(=O)O)c(Cl)c3)c(=O)n2C1c1cccc(OC)c1 (configuration not stated),-25.7% (inactive),
COc1cc(Cl)c(C)cc1NC(=O)CN1CCN(C(=O)C2CC2)CC1,-5.23% (inactive),
CC(=O)/C(N=Nc1cc(C)ccc1O)=C(\C)O,,16.4 µM (active)
CCOc1ccc(NC(=O)/C(C#N)=C/c2ccc(N3CCCC3)c(C)c2)cc1,,6.51 µM (active)
CCOC(=O)c1ccc(NC(=O)CSc2nc(-c3cccs3)cc(C(F)(F)F)c2C#N)cc1,,20.6 µM (active)
Cc1ccccc1NC(=O)c1sc2nc3c(c(-c4ccco4)c2c1N)CCC3,-13.1% (inactive),
N#C/C(N=Nc1ccccc1O)=N\Nc1ccccc1O,,14.6 µM (active)
COc1cc(C2C3=C(COC3=O)Oc3cc4c(cc32)OCO4)ccc1OC(C)=O (configuration not stated),-0.554% (inactive),
N#C/C(=C/c1ccc(N2CCCCCC2)o1)c1cccc(F)c1,,3.66 µM (active)
CC(/C=N/NC(=O)c1cccc(F)c1)=C\c1ccccc1,-11.1% (inactive),
COc1c(-c2ccc(O)c(O)c2)oc2cc(O)cc(O)c2c1=O,-10.1% (inactive),
C=CCNc1nc2cc(-c3cccc(Cl)c3)sc2c(=O)n1C,0.835% (inactive),
CCCC(=O)Nc1nc2ccc(NC(=O)c3ccccc3F)cc2s1,-0.963% (inactive),

Compound,"activity, negative = fluorescence increase",Potency
Cc1ccc(CNC(=O)c2cccc3c2C(=O)c2ccc(N4CCC(C)CC4)cc2S3(=O)=O)cc1,,20.6 µM (active)
CCSC1=NSC2=NC(=O)/C(=C\c3coc4ccccc4c3=O)C(=N)N12,,23.1 µM (active)
Cc1ccc2oc(/N=C(\N)NC(=O)C(C)(C)C)nc2c1,-6.59% [at 46.1 µM] (inactive),
CC(=O)Nc1ccc(S(=O)(=O)Nc2nc3ccccc3nc2Nc2ccc(N)cc2)cc1,-7.33% [at 46.1 µM] (inactive),
CC1(C)Cc2nc3sc4c(SCC(=O)NCc5ccco5)ncnc4c3cc2CO1,2.17% (inactive),
O=C(CSc1nc(-c2ccco2)cc(C(F)(F)F)n1)Nc1cccnc1,1.16% (inactive),
Cc1ccc(C)c(Cn2c(=O)n(CCCC(=O)NCc3ccco3)c(=O)c3sccc32)c1,-1.81% (inactive),
CC[n+]1c(/C=C/Nc2ccccc2)oc2ccccc21,,14.6 µM (active)
CCOC(=O)c1ccc(/C=C2/C=C(c3ccccc3)N(c3ccc(Cl)c(C(=O)O)c3)C2=O)cc1,,20.6 µM (active)
COc1ccccc1CNC(=O)c1ccc(Nc2nc3ccccc3n3nnnc23)cc1,,20.6 µM (active)
COC(=O)Nc1ccc(S(=O)(=O)N2CCCc3ccccc32)cc1,-4.64% (inactive),
Cc1ccc(/C=N/NC(=O)c2cc(-c3ccccc3)nc3ccccc23)o1,-9.54% (inactive),
Cc1cccc(C(=O)NC(=S)N2CCc3ccccc3C2)c1,13.5% [at 46.1 µM] (inactive),
CCCCOc1nc2ccccc2nc1NS(=O)(=O)c1ccc(F)cc1,5.52% [at 46.1 µM] (inactive),
COc1ccccc1N1CCN(c2ncnc3c2oc2ccccc23)CC1,1.39% (inactive),
CC(C)OC(=O)c1c2c(n3ccccc13)C(=O)c1ccccc1C2=O,,10.3 µM (active)
O=C(N/N=C/c1ccc(Cl)cc1)c1cc(-c2cccnc2)nc2ccccc12,-2.64% (inactive),
Cc1cc(N2CCCC2)ccc1/C=C1\NC(=S)N(C)C1=O,,3.66 µM (active)
CCOc1ccccc1Nc1nnc(-c2cc3cc(Cl)ccc3oc2=O)s1,-23.4% [at 46.1 µM] (inactive),
N#CC1=C(N)Oc2cc(N)ccc2C1C1CC=CCC1 (configuration not stated),-0.128% (inactive),
COc1ccccc1N1CCN(C(=O)c2ccc3ncsc3c2)CC1,-5.63% (inactive),
CCOc1ccc(Br)cc1/C(C)=N\NC1=NCCN1,-2.26% (inactive),
COc1ccc(-c2ccc3c(c2)S(=O)(=O)c2cccc(C(=O)NCCOc4ccccc4)c2C3=O)cc1OC,,12.5 µM (active)

Compound,"activity, negative = fluorescence increase",Potency
COc1cccc(C(=O)c2sc3nc(-c4ccccc4)cc(C(F)(F)F)c3c2N)c1,,1.64 µM (active)
CN1CCc2c(sc(NC(=O)CSc3ccc(F)cc3)c2-c2nc3ccccc3s2)C1,,1.64 µM (active)
C/C(=N\NC(=O)C(C)n1nc(C)c([N+](=O)[O-])c1C)c1ccccc1O (configuration not stated),-0.134% [at 46.1 µM] (inactive),
Cc1cnc(NC(=O)CC(C)c2ccccc2)s1 (configuration not stated),2.19% (inactive),
S=c1[nH]cnc2sc(-c3ccccc3)cc12,2.34% [at 46.1 µM] (inactive),
COc1ccc(S(=O)(=O)Nc2cccc(-c3ccc4nncn4n3)c2)cc1F,-6.71% (inactive),
COc1cc2nc(/C=C/c3ccc(N(C)C)cc3)sc2cc1SC,,16.4 µM (active)
CC(=O)c1cccc(NC(=S)N2c3ccccc3CC2C)c1 (configuration not stated),0.849% (inactive),
O=C1CC(c2ccccc2F)c2cc3c(cc2N1)CCC3 (configuration not stated),-7.87% (inactive),
CCSC1=N/C(=C\C=C2/Oc3ccccc3N2CC)C(=O)S1,,14.6 µM (active)
O=C1CC(c2ccccc2)Cc2[nH]c(=O)c(-c3nc(-c4cccc(Cl)c4)cs3)cc21 (configuration not stated),-19.9% [at 46.1 µM] (inactive),
COc1cccc(/C=N/NC(=O)c2cc3c(OC)c(OC)ccc3[nH]2)c1OC,-7.13% (inactive),
COc1ccc(-n2nnnc2S(=O)(=O)Cc2ccc(C(=O)O)cc2)cc1,0.257% (inactive),
CCc1ccc(C(=O)NC(=S)Nc2ccc(N3CCOCC3)cc2)cc1,2.8% [at 46.1 µM] (inactive),
COc1cccc(N2CCN(Cc3nc4scc(-c5ccccc5)c4c(=O)[nH]3)CC2)c1,-19.9% (inactive),
COc1ccc2ccccc2c1C1NC(=O)c2ccccc2N1 (configuration not stated),-12.9% (inactive),
COc1cccc(NC(=O)c2sc3nc(C)c(C(=O)Nc4ccc(C)cc4C)c(-c4ccco4)c3c2N)c1,-28.7% [at 46.1 µM] (inactive),
CN(C)c1ccc(/C=C2\Cc3ccccc3C2=O)cc1,,3.26 µM (active)
COc1ccc(-c2nnc(NC(=O)c3ccc([N+](=O)[O-])o3)o2)c(OC)c1,-1.94% [at 46.1 µM] (inactive),
CCN(CC)c1nc(C=Cc2ccc(N(C)C)cc2)c2nccnc2n1,,2.06 µM (active)
C(=C\c1ccco1)/C1=NN(c2ccccc2)C(c2ccco2)C1 (configuration not stated),,23.1 µM (active)
